Consider five molecules from PubChem BioAssay.

The source made the active and inactive calls. The rule behind the calls is not given here.

The test system of the experiment is Aerobactin synthetase IucA (Klebsiella pneumoniae hvKP1). The experiment is described as follows: IucA enzyme inhibition, primary screen, biochemical, Spectrum library (AID 1346200).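 Note: 100% = wells without compound and 0% = wells lacking enzyme.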 The conditions noted are these: malachite green pyrophosphate, A620, at 8 µM, active compounds read low.
Turning to `CCCCCCCCCCCC1=C(O)C(=O)C=C(O)C1=O`, the activity remaining is 102% (inactive). As to `NCc1ccc(S(N)(=O)=O)cc1`, the activity remaining is 114% (inactive). For the molecule `O=C1CC(c2ccccc2)Oc2ccccc21` (stereo not given), the activity remaining is 125% (inactive). As for `C[C@H](N)[C@H](O)c1cccc(O)c1`, the activity remaining was 115% (inactive).

In the case of `CS(=O)(=O)c1ccc(C2=C(c3ccccc3)C(=O)OC2)cc1`, the activity remaining was 87.7% (inactive).
